Assay results as given in paper PMC7862700, “An all-to-all approach to the identification of sequence-specific readers for epigenetic DNA modifications on cytosine”.

Experiments:
Experiment in all cases: DAPPL (digital affinity profiling via proximity ligation, sequencing); 10 mM Tris-HCl pH 7.5, 50 mM NaCl, 1 mM DTT, 4% glycerol, room temperature, 30 min; GST-TFs on glutathione beads, 16-mer random dsDNA library, 0.1% formaldehyde crosslink after washing; high values mean tight binding
FLI1 = target: T1, FLI1 (Homo sapiens, UniProt Q01543 1-452); conditions: protein: recombinant; tags: N-terminal GST; dsDNA, one strand shown
T1 sequence: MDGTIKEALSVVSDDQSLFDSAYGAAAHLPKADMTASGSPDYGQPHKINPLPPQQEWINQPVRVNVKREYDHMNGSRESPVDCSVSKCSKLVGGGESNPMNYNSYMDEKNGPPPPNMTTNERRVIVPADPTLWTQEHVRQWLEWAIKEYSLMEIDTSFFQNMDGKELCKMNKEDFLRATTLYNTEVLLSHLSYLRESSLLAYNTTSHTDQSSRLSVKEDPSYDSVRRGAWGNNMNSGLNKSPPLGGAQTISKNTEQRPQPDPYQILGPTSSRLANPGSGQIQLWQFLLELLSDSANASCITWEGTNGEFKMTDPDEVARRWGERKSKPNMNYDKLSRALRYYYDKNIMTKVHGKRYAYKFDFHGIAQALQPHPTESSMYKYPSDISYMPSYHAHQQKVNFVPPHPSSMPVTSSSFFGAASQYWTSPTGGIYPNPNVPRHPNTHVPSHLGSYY
Procedure, shortened: (§1)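 Human transcription factors carrying a GST fusion were produced in yeast, bound to glutathione beads, tagged with DNA barcodes and pooled together with a tag-only sample. Each pool was held with 200 nmole of a random double-stranded 16-mer DNA library in Tris/NaCl/DTT/glycerol buffer for 30 min at room temperature, then washed, crosslinked in 0.1% formaldehyde, proximity-ligated with BsaI/T4 ligase (1 h, 37 °C), PCR-amplified and sequenced on an Illumina NextSeq500. Binding signal is the read frequency of each hexamer for a given factor divided by its frequency in the tag-only sample.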

ELK1 = target: T2, ELK1 (Homo sapiens, UniProt P19419 1-428); conditions: protein: recombinant; tags: N-terminal GST; dsDNA, one strand shown
T2 sequence: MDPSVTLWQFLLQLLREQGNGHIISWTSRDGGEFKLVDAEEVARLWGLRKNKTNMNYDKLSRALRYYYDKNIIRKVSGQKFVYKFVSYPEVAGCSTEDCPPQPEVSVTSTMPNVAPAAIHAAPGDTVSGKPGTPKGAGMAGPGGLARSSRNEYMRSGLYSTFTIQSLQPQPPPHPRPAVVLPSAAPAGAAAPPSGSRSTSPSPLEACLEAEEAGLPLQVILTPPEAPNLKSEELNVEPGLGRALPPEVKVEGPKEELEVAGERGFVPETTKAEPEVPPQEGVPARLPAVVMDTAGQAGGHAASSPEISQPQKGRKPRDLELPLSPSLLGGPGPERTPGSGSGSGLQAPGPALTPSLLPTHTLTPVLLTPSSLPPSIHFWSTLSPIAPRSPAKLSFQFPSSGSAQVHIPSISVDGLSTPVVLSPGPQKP
Procedure, shortened: as §1

GABPA = target: T3, GABPA (Homo sapiens, UniProt Q06546 1-454); conditions: protein: recombinant; tags: N-terminal GST; dsDNA, one strand shown
T3 sequence: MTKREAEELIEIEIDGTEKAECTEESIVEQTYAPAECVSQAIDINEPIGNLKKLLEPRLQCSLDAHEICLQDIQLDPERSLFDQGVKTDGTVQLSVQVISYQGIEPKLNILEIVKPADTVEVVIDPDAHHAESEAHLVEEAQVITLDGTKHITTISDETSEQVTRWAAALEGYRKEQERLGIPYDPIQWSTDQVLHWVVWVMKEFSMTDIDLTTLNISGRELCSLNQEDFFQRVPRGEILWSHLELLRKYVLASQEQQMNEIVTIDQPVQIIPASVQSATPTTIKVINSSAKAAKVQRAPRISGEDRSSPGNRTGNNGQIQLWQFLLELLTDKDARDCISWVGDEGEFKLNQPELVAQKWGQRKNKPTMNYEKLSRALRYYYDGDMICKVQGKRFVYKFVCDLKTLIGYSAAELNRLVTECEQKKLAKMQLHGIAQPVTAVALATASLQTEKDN
Procedure, shortened: as §1

ERG = target: T4, ERG (Homo sapiens, UniProt P11308 1-479); conditions: protein: recombinant; tags: N-terminal GST; dsDNA, one strand shown
T4 sequence: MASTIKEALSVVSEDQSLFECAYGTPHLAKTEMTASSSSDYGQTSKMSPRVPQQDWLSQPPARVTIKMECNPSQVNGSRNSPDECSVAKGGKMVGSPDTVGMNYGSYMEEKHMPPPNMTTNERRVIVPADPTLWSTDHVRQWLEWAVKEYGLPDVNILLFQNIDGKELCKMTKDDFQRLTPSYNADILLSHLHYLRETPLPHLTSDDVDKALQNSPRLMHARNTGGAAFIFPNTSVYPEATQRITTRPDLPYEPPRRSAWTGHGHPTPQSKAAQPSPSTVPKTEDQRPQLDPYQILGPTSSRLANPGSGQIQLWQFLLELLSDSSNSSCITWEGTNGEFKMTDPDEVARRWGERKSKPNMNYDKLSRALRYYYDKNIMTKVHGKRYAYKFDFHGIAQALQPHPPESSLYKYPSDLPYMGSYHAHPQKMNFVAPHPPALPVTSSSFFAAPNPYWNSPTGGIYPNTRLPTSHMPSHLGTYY
Procedure, shortened: as §1

ELF1 = ELF1 (Homo sapiens, UniProt P32519 1-619); conditions: protein: recombinant; tags: N-terminal GST; dsDNA, one strand shown
Procedure, shortened: as §1

EHF = target: T5, EHF (Homo sapiens, UniProt Q9NZC4 1-300); conditions: protein: recombinant; tags: N-terminal GST; dsDNA, one strand shown
T5 sequence: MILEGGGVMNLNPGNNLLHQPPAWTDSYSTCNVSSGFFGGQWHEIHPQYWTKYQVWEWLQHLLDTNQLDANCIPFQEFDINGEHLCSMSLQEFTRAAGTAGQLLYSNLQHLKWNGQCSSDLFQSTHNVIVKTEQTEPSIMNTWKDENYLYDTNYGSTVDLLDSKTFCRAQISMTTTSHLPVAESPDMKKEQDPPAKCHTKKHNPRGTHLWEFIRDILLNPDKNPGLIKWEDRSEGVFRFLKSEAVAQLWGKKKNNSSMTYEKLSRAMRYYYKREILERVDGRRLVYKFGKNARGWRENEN
Procedure, shortened: as §1

SPI1 = SPI1 (Homo sapiens, UniProt P17947 1-270); conditions: protein: recombinant; tags: N-terminal GST; dsDNA, one strand shown
Procedure, shortened: as §1

SPIB = SPIB (Homo sapiens, UniProt Q01892 1-262); conditions: protein: recombinant; tags: N-terminal GST; dsDNA, one strand shown
Procedure, shortened: as §1

ELK3 = target: T6, ELK3 (Homo sapiens, UniProt P41970 1-407); conditions: protein: recombinant; tags: N-terminal GST; dsDNA, one strand shown
T6 sequence: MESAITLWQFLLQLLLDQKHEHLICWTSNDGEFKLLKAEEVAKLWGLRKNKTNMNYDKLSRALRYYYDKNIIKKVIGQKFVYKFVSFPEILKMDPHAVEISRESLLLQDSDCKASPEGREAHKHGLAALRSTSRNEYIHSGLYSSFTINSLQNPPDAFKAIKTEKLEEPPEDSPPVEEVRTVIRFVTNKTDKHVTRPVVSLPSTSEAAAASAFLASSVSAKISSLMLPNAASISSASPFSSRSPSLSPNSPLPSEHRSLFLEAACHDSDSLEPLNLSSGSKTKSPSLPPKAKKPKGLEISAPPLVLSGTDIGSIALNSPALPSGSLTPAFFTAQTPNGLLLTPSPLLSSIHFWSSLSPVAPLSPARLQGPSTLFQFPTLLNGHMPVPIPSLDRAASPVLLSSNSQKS
Procedure, shortened: as §1

FEV = target: T7, FEV (Homo sapiens, UniProt Q99581 1-238); conditions: protein: recombinant; tags: N-terminal GST; dsDNA, one strand shown
T7 sequence: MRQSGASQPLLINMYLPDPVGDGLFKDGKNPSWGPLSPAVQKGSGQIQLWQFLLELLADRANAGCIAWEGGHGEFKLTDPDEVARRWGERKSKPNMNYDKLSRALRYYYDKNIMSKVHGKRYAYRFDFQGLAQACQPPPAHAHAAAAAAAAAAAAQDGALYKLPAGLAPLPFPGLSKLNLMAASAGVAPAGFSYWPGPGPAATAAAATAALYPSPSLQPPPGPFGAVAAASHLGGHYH
Procedure, shortened: as §1

ETV5 = ETV5 (Homo sapiens, UniProt P41161 1-510); conditions: protein: recombinant; tags: N-terminal GST; dsDNA, one strand shown
Procedure, shortened: as §1

HSF1 = HSF1 (Homo sapiens, UniProt Q00613 1-529); conditions: protein: recombinant; tags: N-terminal GST; chain copies: 3; dsDNA, one strand shown
Procedure, shortened: as §1

SPIC = target: T8, SPIC (Homo sapiens, UniProt Q8N5J4 1-248); conditions: protein: recombinant; tags: N-terminal GST; dsDNA, one strand shown
T8 sequence: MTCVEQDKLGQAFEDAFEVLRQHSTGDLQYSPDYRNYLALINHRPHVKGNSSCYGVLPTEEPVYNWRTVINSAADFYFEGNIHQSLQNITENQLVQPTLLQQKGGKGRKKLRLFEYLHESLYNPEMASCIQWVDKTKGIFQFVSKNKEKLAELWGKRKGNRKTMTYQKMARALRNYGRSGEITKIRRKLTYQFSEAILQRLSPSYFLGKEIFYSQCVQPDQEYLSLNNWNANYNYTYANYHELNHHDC
Procedure, shortened: as §1

ELF4 = ELF4 (Homo sapiens, UniProt Q99607 1-663); conditions: protein: recombinant; tags: N-terminal GST; dsDNA, one strand shown
Procedure, shortened: as §1

ELK4 = target: T9, ELK4 (Homo sapiens, UniProt P28324-2 1-405); conditions: protein: recombinant; tags: N-terminal GST; dsDNA, one strand shown
T9 sequence: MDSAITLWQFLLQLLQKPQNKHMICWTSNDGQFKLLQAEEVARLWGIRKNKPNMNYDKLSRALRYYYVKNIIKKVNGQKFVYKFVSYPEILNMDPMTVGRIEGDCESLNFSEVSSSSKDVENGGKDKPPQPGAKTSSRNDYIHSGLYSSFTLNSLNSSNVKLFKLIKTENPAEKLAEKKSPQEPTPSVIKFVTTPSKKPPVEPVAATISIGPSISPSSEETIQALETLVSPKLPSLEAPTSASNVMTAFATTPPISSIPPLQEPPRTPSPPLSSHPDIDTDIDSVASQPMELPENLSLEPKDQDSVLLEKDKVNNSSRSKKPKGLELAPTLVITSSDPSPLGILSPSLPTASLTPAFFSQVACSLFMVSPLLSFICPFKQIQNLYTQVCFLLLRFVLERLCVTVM
Procedure, shortened: as §1

ETV2 = target: T10, ETV2 (Homo sapiens, UniProt O00321 1-342); conditions: protein: recombinant; tags: N-terminal GST; dsDNA, one strand shown
T10 sequence: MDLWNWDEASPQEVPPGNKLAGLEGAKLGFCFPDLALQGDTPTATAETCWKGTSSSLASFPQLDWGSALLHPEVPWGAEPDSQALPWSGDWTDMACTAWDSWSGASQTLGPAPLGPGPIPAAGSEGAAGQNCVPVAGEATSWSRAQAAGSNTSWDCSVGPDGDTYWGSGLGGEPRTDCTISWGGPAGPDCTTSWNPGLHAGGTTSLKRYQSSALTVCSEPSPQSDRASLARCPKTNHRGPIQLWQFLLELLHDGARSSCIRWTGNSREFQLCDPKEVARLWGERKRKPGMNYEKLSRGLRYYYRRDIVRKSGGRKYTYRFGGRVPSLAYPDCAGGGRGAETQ
Procedure, shortened: as §1

ELF3 = target: T11, ELF3 (Homo sapiens, UniProt P78545 1-371); conditions: protein: recombinant; tags: N-terminal GST; dsDNA, one strand shown
T11 sequence: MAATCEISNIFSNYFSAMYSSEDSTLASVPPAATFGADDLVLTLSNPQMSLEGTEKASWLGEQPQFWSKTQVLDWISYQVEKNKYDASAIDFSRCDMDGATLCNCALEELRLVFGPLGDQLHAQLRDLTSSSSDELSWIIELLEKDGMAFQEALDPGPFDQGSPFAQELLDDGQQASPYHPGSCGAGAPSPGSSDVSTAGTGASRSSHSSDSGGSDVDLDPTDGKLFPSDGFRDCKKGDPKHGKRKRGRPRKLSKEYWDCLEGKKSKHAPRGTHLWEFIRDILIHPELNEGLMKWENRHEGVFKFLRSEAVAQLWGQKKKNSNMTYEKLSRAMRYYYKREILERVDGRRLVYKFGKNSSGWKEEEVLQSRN
Procedure, shortened: as §1

CRX = CRX (Homo sapiens, UniProt O43186 1-299); conditions: protein: recombinant; tags: N-terminal GST; dsDNA, one strand shown
Procedure, shortened: as §1

ETV1 = ETV1 (Homo sapiens, UniProt P50549 1-477); conditions: protein: recombinant; tags: N-terminal GST; dsDNA, one strand shown
Procedure, shortened: as §1

SPIB, sequence (Q01892 whole entry): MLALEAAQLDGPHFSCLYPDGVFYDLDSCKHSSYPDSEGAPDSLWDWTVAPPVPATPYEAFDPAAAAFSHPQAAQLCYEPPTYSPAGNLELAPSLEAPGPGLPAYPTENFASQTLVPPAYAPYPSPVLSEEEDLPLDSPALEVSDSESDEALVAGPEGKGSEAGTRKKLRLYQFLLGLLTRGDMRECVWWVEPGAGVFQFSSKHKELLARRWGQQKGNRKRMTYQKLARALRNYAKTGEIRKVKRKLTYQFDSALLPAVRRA
ETV1, sequence (P50549 whole entry): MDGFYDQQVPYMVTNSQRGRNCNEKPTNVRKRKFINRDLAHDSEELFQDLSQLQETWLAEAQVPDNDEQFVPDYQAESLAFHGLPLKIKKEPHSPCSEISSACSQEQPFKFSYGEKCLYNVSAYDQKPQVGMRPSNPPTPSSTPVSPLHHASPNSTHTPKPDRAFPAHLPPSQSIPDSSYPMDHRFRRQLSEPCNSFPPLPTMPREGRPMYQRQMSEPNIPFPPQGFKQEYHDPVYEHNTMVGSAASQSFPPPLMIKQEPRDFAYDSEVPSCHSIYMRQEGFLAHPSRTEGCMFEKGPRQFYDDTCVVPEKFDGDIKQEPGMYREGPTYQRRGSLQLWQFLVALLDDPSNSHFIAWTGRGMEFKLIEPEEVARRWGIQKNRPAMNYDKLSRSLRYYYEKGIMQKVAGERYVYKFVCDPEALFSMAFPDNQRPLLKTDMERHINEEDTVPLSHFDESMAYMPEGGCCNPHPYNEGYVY
ELF4, sequence (Q99607 whole entry): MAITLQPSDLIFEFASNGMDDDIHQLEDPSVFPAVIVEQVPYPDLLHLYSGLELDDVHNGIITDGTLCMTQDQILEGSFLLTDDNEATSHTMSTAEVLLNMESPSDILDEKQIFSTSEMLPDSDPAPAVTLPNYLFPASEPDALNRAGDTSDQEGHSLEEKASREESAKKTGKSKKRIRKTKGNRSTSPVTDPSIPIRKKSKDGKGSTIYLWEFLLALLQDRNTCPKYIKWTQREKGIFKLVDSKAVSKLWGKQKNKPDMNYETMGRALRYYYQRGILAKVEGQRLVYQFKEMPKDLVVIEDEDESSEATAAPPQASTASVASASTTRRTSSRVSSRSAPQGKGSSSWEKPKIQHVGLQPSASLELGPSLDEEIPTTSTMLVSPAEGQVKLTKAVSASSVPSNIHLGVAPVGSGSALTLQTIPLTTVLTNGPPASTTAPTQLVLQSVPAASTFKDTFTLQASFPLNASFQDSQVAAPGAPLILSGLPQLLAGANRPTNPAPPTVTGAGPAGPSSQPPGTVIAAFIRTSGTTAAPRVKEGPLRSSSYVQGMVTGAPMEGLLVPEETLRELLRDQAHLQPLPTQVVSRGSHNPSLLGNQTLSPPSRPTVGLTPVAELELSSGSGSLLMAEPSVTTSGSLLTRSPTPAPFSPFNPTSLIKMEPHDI
HSF1, sequence (Q00613 whole entry): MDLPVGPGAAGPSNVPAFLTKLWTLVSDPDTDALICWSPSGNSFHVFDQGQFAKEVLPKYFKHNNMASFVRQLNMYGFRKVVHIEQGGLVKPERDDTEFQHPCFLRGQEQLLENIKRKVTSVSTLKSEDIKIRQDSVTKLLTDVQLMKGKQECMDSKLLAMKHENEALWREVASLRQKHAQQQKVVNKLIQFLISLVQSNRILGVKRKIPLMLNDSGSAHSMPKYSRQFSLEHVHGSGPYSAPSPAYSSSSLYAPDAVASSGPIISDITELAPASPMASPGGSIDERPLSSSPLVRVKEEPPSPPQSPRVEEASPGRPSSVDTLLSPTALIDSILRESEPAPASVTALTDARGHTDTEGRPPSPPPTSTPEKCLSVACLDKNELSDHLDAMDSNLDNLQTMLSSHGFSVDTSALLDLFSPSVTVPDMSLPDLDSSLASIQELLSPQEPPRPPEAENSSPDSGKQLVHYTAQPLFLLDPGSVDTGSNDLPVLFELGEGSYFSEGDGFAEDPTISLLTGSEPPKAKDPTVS
CRX, sequence (O43186 whole entry): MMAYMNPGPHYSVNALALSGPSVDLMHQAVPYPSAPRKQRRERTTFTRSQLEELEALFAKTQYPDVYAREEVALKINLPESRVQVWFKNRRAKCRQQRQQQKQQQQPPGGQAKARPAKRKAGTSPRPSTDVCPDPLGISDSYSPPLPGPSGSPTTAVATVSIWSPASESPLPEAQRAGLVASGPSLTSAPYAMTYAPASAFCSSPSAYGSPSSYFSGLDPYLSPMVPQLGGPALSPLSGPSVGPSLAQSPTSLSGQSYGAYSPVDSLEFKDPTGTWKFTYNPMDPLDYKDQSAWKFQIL
ETV5, sequence (P41161 whole entry): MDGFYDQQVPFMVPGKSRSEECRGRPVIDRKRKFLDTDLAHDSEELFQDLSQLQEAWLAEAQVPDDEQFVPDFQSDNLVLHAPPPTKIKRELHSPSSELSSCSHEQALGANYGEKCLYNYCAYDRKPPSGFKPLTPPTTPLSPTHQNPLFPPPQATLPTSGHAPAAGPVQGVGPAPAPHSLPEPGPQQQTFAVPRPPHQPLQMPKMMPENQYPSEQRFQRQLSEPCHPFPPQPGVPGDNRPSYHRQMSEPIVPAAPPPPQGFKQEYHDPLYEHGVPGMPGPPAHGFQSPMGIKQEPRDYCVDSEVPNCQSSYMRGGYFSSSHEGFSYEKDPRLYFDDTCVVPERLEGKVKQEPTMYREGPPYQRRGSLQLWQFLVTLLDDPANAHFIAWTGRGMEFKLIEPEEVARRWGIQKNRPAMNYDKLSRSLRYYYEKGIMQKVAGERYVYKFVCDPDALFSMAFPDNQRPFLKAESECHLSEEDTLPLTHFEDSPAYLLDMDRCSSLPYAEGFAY
ELF1, sequence (P32519 whole entry): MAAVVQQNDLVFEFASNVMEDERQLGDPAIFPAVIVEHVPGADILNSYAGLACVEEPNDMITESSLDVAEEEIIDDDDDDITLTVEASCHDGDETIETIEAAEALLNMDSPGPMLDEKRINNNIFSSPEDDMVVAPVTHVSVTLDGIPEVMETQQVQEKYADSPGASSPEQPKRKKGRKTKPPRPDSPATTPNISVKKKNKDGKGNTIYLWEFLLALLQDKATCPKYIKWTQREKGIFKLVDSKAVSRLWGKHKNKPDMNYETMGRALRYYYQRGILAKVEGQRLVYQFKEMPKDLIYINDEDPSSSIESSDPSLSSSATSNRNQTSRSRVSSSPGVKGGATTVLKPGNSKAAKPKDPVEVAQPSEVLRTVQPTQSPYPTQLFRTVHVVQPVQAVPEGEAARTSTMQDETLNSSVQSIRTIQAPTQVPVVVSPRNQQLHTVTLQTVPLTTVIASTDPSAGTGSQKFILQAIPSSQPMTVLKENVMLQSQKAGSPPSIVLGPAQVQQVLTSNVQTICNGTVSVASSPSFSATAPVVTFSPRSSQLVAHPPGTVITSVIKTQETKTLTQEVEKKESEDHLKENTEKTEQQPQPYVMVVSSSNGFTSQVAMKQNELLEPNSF

ATACTA
binding signal (FLI1): 1.16 fold enrichment (6-mer frequency, TF over GST control)
binding signal (ELK1): 1.11 fold enrichment (6-mer frequency, TF over GST control)
binding signal (GABPA): 1.25 fold enrichment (6-mer frequency, TF over GST control)
binding signal (ERG): 1.17 fold enrichment (6-mer frequency, TF over GST control)
binding signal (ELF1): 1.21 fold enrichment (6-mer frequency, TF over GST control)
binding signal (EHF): 1.22 fold enrichment (6-mer frequency, TF over GST control)
binding signal (SPI1): 1.13 fold enrichment (6-mer frequency, TF over GST control)
binding signal (SPIB): 1.22 fold enrichment (6-mer frequency, TF over GST control)
binding signal (ELK3): 1.06 fold enrichment (6-mer frequency, TF over GST control)
binding signal (FEV): 1.13 fold enrichment (6-mer frequency, TF over GST control)
binding signal (ETV5): 1.13 fold enrichment (6-mer frequency, TF over GST control)
binding signal (HSF1): 1.34 fold enrichment (6-mer frequency, TF over GST control)
binding signal (SPIC): 1.1 fold enrichment (6-mer frequency, TF over GST control)
binding signal (ELF4): 1.19 fold enrichment (6-mer frequency, TF over GST control)
binding signal (ELK4): 1.19 fold enrichment (6-mer frequency, TF over GST control)
binding signal (ETV2): 1.14 fold enrichment (6-mer frequency, TF over GST control)
binding signal (ELF3): 1.08 fold enrichment (6-mer frequency, TF over GST control)
binding signal (CRX): 1.38 fold enrichment (6-mer frequency, TF over GST control)
binding signal (ETV1): 1.1 fold enrichment (6-mer frequency, TF over GST control)
